Here are results for 94 compounds from PubChem BioAssay AID1822 (The Scripps Research Institute Molecular Screening Center, 2009).

Where “and” joins values, the source holds several entries; their conditions need not be identical. Equal entries are not always repeated. The campaign covered roughly 290,000 compounds. About 3,500 (1.2%) were called active. The full list was thinned out, with actives kept by preference. Values without a mark were called inactive.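 Rule for the calls: active = inhibition above the campaign mean inhibition over all tested compounds plus 3 SD (cut at about 28% in these data); inactive = the rest.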

This experiment deals with M18 aspartyl aminopeptidase (Plasmodium falciparum 3D7). Nature of the experiment: inhibition of P. falciparum M18 aminopeptidase – biochemical, QFRET, recombinant enzyme, primary screen (AID 1822).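 Note: 0% = plate median of test compound wells and 100% = 2 mM ZnCl2.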 Particulars: recombinant PfM18AAP, H-Glu-NHMec fluorogenic cleavage; at 7.35 µM; stronger effect = higher value.
For the compound `CCn1c(SCC(=O)NC2CC2)nnc1-c1ccncc1`, the inhibition was -8.99%.
Next, `Cc1ccc(S(=O)(=O)N(CC(=O)NN=C2CCN(C)CC2)c2ccc(F)cc2)cc1`: -4.43%.
In the case of `COc1ccc(N(Cc2cc3ccc(C)cc3[nH]c2=O)S(=O)(=O)c2ccccc2)cc1` it was 6.49%; in that of `CCOC(=O)c1cccc(NS(=O)(=O)c2c(C(=O)N3CCCCCC3)c(C)n(C)c2C)c1`, 0.1%.
In the case of `Cc1cc(C)nc(Nc2cc([N+](=O)[O-])ccc2C)n1` it was -2.82%; in that of `O=C(O)CCn1c(Cc2ccccc2)nc2ccccc21`, -1.96%.
As to `COc1ccc(OCC(=O)Nc2nnc(-c3ccco3)s2)cc1`, the inhibition was 29.5% (active).
Regarding `Cn1ncc(Br)c1C(=O)NC1CCCC1`, the inhibition was -2.67%.
Next, `Nc1ccc2nc3c(=O)[nH]c(=S)[nH]c3nc2c1`: 28.9% (active); `CC(=O)Nc1ccc(S(=O)(=O)Oc2ccc(Br)cc2C(=S)N2CCOCC2)cc1`: 20.7%; `CCOC(=O)C1(Cc2cccc(OC)c2)CCCN(C(=O)CCSC)C1` (centres undefined): -2.88%.
In the case of `C=CCOc1cccc(CNCc2cccnc2)c1` it was -17.3%.
Next, `COc1ccc(N2CCN(C(=S)Nc3ccc(S(N)(=O)=O)cc3)CC2)cc1`: 46.7% (active); `CCOC(=O)C1(CCOc2ccccc2)CCN(Cc2ccc(C#CCCO)cc2)CC1`: 3.95%.
Consider `CC(C)CCNC(=O)c1ccc2c(Cl)c3c(nc2c1)CCC3`, for which the inhibition is -8.56%.
Next, `CC/C(C)=N/Nc1nc2sc3c(c2c(=O)[nH]1)CC(C)(C)OC3`: 48.8% (active); `Cc1ccc(C)c(N2CCN(C(=O)CCCCCn3c(=S)[nH]c4ccc(N5CCOCC5)cc4c3=O)CC2)c1`: 5.1%; `O=C(CN1C(=O)COc2ccc(Cl)cc21)Nc1ccc(N2CCOCC2)cc1`: -12.7%.
Regarding `COc1ccc(/C(O)=C2\C(=O)C(=O)N(Cc3ccco3)C2c2ccc(OC)cc2OC)cc1` (centres undefined), the inhibition is 8.22%.
In the case of `CC1Cc2cc(/C(O)=C3\C(=O)C(=O)N(Cc4cccnc4)C3c3ccccc3F)ccc2O1` (centres undefined) it was 7.22%; in that of `COC(=O)c1c(C)oc2ccc(N(C(=O)Oc3ccccc3)S(=O)(=O)c3ccccc3)cc12`, -12.4%; in that of `Cc1ccnc(N2CCCC(C(=O)NC3CC3)C2)n1` (centres undefined), 0.97%.
`O=C1C=CC(=O)N1c1ccc(N2CCCCC2)cc1`: the inhibition was 35.3% (active).
Next, `Nc1ccc(C(=O)Nc2ccccc2N)cc1`: -8.23%; `Cc1csc(=Nc2ccccc2)n1CCO`: 2.31%; `COc1ccccc1CNC(=O)c1ccc(CS(=O)(=O)c2ccccc2)o1`: -0.58%.
Next, `Cc1ccc(Nc2nnc(SCC(=O)c3cc4ccccc4o3)s2)cc1C`: 6.69%; `O=C(Cn1c[n+](CC(=O)c2ccc([N+](=O)[O-])cc2)cn1)c1ccc([N+](=O)[O-])cc1`: 50.9% (active) and 63.7% (active).
Next, `Cc1ccccc1CN1CCC(C(=O)Nc2ccc(Oc3cccnc3)cc2)CC1`: 0.98%; `CC(C)C(=O)Nc1nnc(SCC(=O)N2C(C)CCCC2C)s1` (centres undefined): -5.69%.
On to `O=C(Nc1ccc(F)cc1)c1ccc(S(=O)(=O)NCc2cccnc2)cc1`, for which the inhibition is 1.68%.
In the case of `O=C(Nc1cccnc1Cl)c1cc(-c2cccc(Cl)c2)on1` it was -1.19%; in that of `CCCc1cc(=O)n2[nH]c(C)c(-c3ccc(Cl)cc3)c2n1`, -3.86%.
Next, `CC(=O)c1ccc(NC(=O)c2ccc(-n3cncn3)c([N+](=O)[O-])c2)cc1`: -11.7%.
Next, `CC(=O)C(C)n1cnc2scc(-c3ccc(C)cc3)c2c1=O` (centres undefined): 0.85%.
As for `COc1ccc(-c2cn(-c3ccc(OC)cc3)c(=S)[nH]2)cc1`, the inhibition is 24.3%.
Next, `CSc1ccc(S(=O)(=O)N2CCC(C(=O)NCCc3ccccc3)CC2)cc1`: 0.01%; `NC(=O)c1c(NC(=O)c2ccccc2)sc2c1CCCC2`: 1.26%; `O=C(O)C1CCN(c2ccc([N+](=O)[O-])cc2[N+](=O)[O-])CC1`: -4.27%.
With `CN(C)[C@@H]1C(=O)C(C(N)=O)=C(O)[C@@]2(O)C(=O)C3=C(O)c4c(O)ccc(Cl)c4[C@@H](O)[C@H]3C[C@@H]12`, the inhibition is 37% (active).
Next, `CCC(C)C(NC(=O)C1CCC(=O)N1C(=O)OCc1ccccc1)C(=O)NC(C(=O)N1CCCC1C(N)=O)C(C)CC` (centres undefined): 1.63%.
In the case of `Cc1ccc(-n2[nH]c(C)c(/C=N/NC(=O)c3cccc([N+](=O)[O-])c3)c2=O)cc1C` it was 1.83%.
In the case of `CN(C)S(=O)(=O)c1ccc2oc(SCC(=O)Nc3ccccc3F)nc2c1` it was 2.13%; in that of `Oc1c(Br)cccc1/C=N/Nc1c(F)c(F)c(F)c(F)c1F`, -1.11%; in that of `COc1ccc(OC)c(Nc2nc(-c3ccc(O)c(O)c3)cs2)c1`, 56.5% (active).
Regarding `CCOc1cc(NC(=O)c2cnccn2)c(OCC)cc1NC(=O)c1ccc(C)cc1`, the inhibition is 5.95%.
As for `Cc1ccc(-n2c(C)cc(/C=C(\C#N)C(=O)NCC3CCCO3)c2C)cc1` (centres undefined), the inhibition was -10.2%.
As for `Cc1ccc(N(C(=O)CNC(=O)c2ccco2)C(C(=O)NC2CCCC2)c2ccncc2)cc1` (centres undefined), the inhibition is 0.63%.
In the case of `COc1cc(/C=N/NC(=S)Nc2cccnc2)cc(OC)c1O` it was 44.8% (active); in that of `CC1CCN(S(=O)(=O)c2ccc3[nH]c(=O)ccc3c2)CC1`, -0.17%; in that of `Oc1c(Cl)cc(Cl)cc1/C=N/c1ncn[nH]1`, 45.4% (active).
In the case of `CCOc1cc(C(=O)O)ccc1OCCOc1ccccc1` it was 9.32%.
In the case of `O=C(N/N=C/c1c[nH]c2ccccc12)c1cc2ccccc2o1` it was -7.84%.
For `Cc1csc(=NC(=O)c2ccccc2)n1CCO`, the inhibition is 4.05%.
In the case of `Brc1ccccc1/C=N/Nc1nc2ccccc2o1` it was -0.38%; in that of `O=C(CSc1ncn[nH]1)N/N=C/c1ccc(F)cc1`, 21.1%; in that of `CCc1cccc(C)c1NC(=O)CSc1nnc(-c2ccco2)n1N`, 3.63%.
With `CC(=O)Nc1ccc(Nc2c3ccccc3nc3ccccc23)cc1`, the inhibition was 4.35%.
Next, `Cc1c(/C=N\NC(=O)c2cc3ccccc3o2)c2ccccc2n1C`: 0.69%.
Consider `COC(=O)c1ccc(NC(=O)CSc2nc(N)c(NC(=O)c3ccc(Br)o3)c(=O)[nH]2)cc1`, for which the inhibition was 0.86%.
In the case of `O=C(Oc1ccc(Br)cc1C(=S)N1CCOCC1)c1cccc([N+](=O)[O-])c1` it was 36.5% (active).
Next, `Cc1cc(=O)n2nc(N3CCCC(C(=O)NCc4cccc(Cl)c4)C3)sc2n1` (centres undefined): 0.59%.
Next, `CC(C)(C)C(=O)NNC(=O)c1ccc(Oc2cc(Cl)cc(Cl)c2)o1`: 7.33%; `O=c1[nH]c(NCCO)nnc1Cc1ccc(Cl)cc1`: 5.33%.
Turning to `Cc1ccc(CCC(=O)Nc2ncc(Cc3cc(Cl)ccc3Cl)s2)o1`, the inhibition is -7.4%.
Next, `CCN(C(=O)CSc1ncn[nH]1)c1cccc2ccccc12`: 19%.
In the case of `O=C(c1cc2cc(Br)cc(Br)c2oc1=O)N1CCOCC1` it was -1.08%; in that of `ONC(=Nc1ccccc1)c1ccccc1Cl`, 40.1% (active).
Next, `Cc1nc2ccc(S(=O)(=O)NCC(=O)NCCN3CCCCC3C)cc2s1` (centres undefined): -0.01%; `COc1ccccc1N1CCN(C(=O)CSc2ncnc3c2cnn3-c2ccc(C)c(C)c2)CC1`: -5.63%.
As for `COc1ccc(C(=O)NC2CC(C)(C)Cc3c2cnn3-c2ccccc2)c(OC)c1` (centres undefined), the inhibition is 0.86%.
In the case of `COc1cccc2cc(C(=O)N(C)C)c(=O)oc12` it was -12.7%; in that of `CCOC(=O)C(CC)/C(C)=N\NC(=O)c1cccc(C)c1` (centres undefined), -12.1%.
As for `Oc1ccccc1N1CCN(C(=S)NCc2ccccc2)CC1`, the inhibition is 9.57%.
Consider `COc1cc(NC(=O)C2=CC(c3ccc(C)cc3)=NS(=O)(=O)N2C)cc(OC)c1OC`, for which the inhibition was 13.1%.
`CC(=O)c1ccc(NC(=O)CCc2nnc3ccc(NCc4ccco4)nn23)cc1`: the inhibition was 46.3% (active).
Next, `Cc1cc(F)ccc1NC(=S)NCCc1ccccc1`: -8.4%; `Cc1ccccc1Nc1nnc(SCC(=O)c2cc3ccccc3o2)s1`: 28.2% (active); `COC(=O)C1CCN(C(=O)c2ccc3oc(Cc4ccc(Cl)cc4)nc3c2)CC1`: 6.38%.
Turning to `OCCN1CCN(c2nnc(-c3ccccc3)c3ccccc23)CC1`, the inhibition is 4.34%.
In the case of `O=C(CSc1nccc(=O)[nH]1)Nc1ccc(N2CCOCC2)c(Cl)c1` it was 2.24%.
Next, `S=c1[nH]c(-c2cccs2)cn1-c1ccccc1`: 38.5% (active).
Next, `Cc1ccc(C(=O)Cn2cc([N+](=O)[O-])nc2C)cc1`: 1.83%.
For the compound `COc1ccc(NC(=O)C2CCN(S(=O)(=O)c3ccc4[nH]c(=O)oc4c3)CC2)c(OC)c1`, the inhibition was 2.9%.
In the case of `COc1ccc(C(C)C)cc1S(=O)(=O)Nc1ncn[nH]1` it was 8.59%; in that of `CCOc1ccc(C2C3=C(CCCC3=O)N(CC(=O)O)C3=C2C(=O)CCC3)cc1`, 32.6% (active); in that of `CCS(=O)(=O)C1=NSC2=NC(=O)/C(=C\c3ccc(OS(=O)(=O)c4ccccc4)cc3)C(=N)N21`, 5.46%.
Next, `CC(C)=C(NC(=O)c1ccccc1)C(=O)N/N=C(\C)c1ccccc1O`: -2.21%; `CCOC(=O)c1cccc(NC(=O)CN2C(=O)C3CC=CCC3C2=O)c1` (centres undefined): 0.39%; `O=C(Nc1ccccc1)Nc1nnc(COc2ccccc2F)s1`: -2.7%.
In the case of `N#CCC(=O)N/N=C/c1ccc(SCC(=O)Nc2ccccc2)o1` it was 34.6% (active); in that of `O=C1c2ccccc2C(=O)N1CCOc1ccc(F)cc1`, -6.45%.
`CN1CCN(S(=O)(=O)c2ccc(NC(=S)NC(=O)C3CC3)cc2)CC1`: the inhibition is 3.06%.
With `CC1CCN(C(=S)c2ccc(-c3ccc(Cl)cc3Cl)o2)CC1`, the inhibition was 4.16%.

A word on the inhibition: it is the change of the read-out against control, counted positive when it falls.
